From PubChem BioAssay
In the library only some 3.1% were active in any assay of this set; here they are far more common.
HIF-2a inh: HIF-2a reporter inhibitors, primary screen, luminescence, 786-0 RCC cells | AID 624352, 2012 | 0.72% of 360,000 active | 786-0 RCC cells HIF-2a reporter, luciferase luminescence, overnight | inhibition, % at 18.8 µM;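 active = inhibition of the luminescence signal of 40% or more relative to plate controls, in a single-dose primary screen at 18.75 µM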
C8 TRAIL sens: viability loss with TRAIL in NB7+C8 cells, primary screen, TRAIL sensitizer project, cell-based, ATPlite luminescence; inhibition (viability loss, TRAIL sensitization), % at 10 µM; 1% of 360,000 active; AID 624354, 2012;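 active = compounds causing at least 50% loss of cell viability in the single-dose screen, relative to plate controls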
KKLEB cytotox: cytotoxicity in KKLEB CF airway cells, primary screen, cytotoxicity control for CF NF-kB inhibitor project, cell-based, uHTS, fluorescence assay plates. KKLEB CF airway cells viability, ATPlite luminescence, overnight; hits give low values; cells stimulated with P. aeruginosa culture filtrate. activity change (cytotoxicity), % at 5 µM. 0.36% of 360,000 active. AID 602141, 2011;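 active = corrected activity change at or below -50% at 5 µM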
CF NFkB block: inhibitors of PAF-induced NF-kB signaling, primary screen, cell-based, GFP fluorescence, uHTS | KKLEB NF-kB-GFP reporter, GFP fluorescence overnight | inhibition, % at 5 µM | 0.86% of 360,000 active;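 active = at least 50% inhibition at 5 µM, scaled per plate between neutral and stimulator controls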;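 note: PAF is a Pseudomonas aeruginosa culture filtrate used as stimulus; plate controls were PAF-stimulated DMSO wells for no effect and unstimulated DMSO wells for full effect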
PPC-1+TRAIL kill: compounds killing PPC-1 cancer cells with TRAIL present, primary screen, TRAIL potentiator project, ATPLite luminescence, uHTS; 0.41% of 220,000 active; PPC-1 cells + TRAIL, ATPLite viability luminescence; cell killing (% activity), % at 4 µM or 5 µM;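 active = cell killing above 50% in the first pass at 4 µM, then a duplicate retest at 5 µM averaging 50% or more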;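 note: plate controls were cells with TRAIL plus DMSO for no effect and medium-only wells lacking cells for full effect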
Peg3 promoter: Peg3 promoter-driven luciferase inhibitors, primary screen, cell-based, HeLa, luciferase luminescence | HeLa PEG-Prom luciferase reporter, overnight | AID 588405, 2011 | 1.7% of 360,000 active | inhibition, % at 20 µM;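 active = inhibition of at least 50% at 20 µM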
PPC-1 tox: cytotoxicity in PPC-1 cells, confirmation, cytotoxicity control for TRAIL apoptosis potentiator project, cell-based, ATP content luminescence; shares compounds with PPC-1+TRAIL kill; PPC-1 viability, ATPlite luminescence, overnight; AID 1447, 2008; 50% of 1,200 active; cytotoxicity, % at 5 µM;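 active = reconfirmed compounds whose average cytotoxicity reaches 50% or more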;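 note: 0% = DMSO-treated cells and 100% = wells holding medium but no cells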
* marks the source's active call; other numbers are inactive results.

Screening C=CCNc1nc2cc(-c3ccc(C(=O)N4CCOCC4)cc3)sc2c(=O)n1C returned HIF-2a inh -17, C8 TRAIL sens 18, KKLEB cytotox -7, CF NFkB block -4 and Peg3 promoter 4.
For CCc1sc(C(=O)N2CCc3ccccc32)cc1C the results were HIF-2a inh -252, C8 TRAIL sens 56*, KKLEB cytotox -20, CF NFkB block -20, PPC-1+TRAIL kill 26, Peg3 promoter -283 and PPC-1 tox 31.
`COc1ccc(C(N)c2csc(Nc3ccc(S(C)(=O)=O)cc3)n2)cc1` (configuration not stated) gave HIF-2a inh 11, C8 TRAIL sens -12, KKLEB cytotox 0, CF NFkB block -27 and Peg3 promoter 7.
`O=C(CN(C(=O)CNC(=O)c1ccco1)c1ccc(F)cc1)NC1CCCCC1` gave HIF-2a inh 5, C8 TRAIL sens -27, KKLEB cytotox 1, CF NFkB block -5 and Peg3 promoter 4.
For O=S(=O)(Nc1nc2ccccc2[nH]1)c1ccc(Cl)cc1 the results were HIF-2a inh 17, C8 TRAIL sens 6, KKLEB cytotox -11, CF NFkB block 24, PPC-1+TRAIL kill 20 and Peg3 promoter 13.
OC(c1cc(-c2ccc(Cl)cc2)nc2ccccc12)C1CCCCN1 (configuration not stated) was read as HIF-2a inh -20, C8 TRAIL sens 33, KKLEB cytotox -12, CF NFkB block 18, PPC-1+TRAIL kill 9, Peg3 promoter 109* and PPC-1 tox -6.
For CC(=O)c1ccc(OCC(=O)Nc2nnc(C3CC3)s2)cc1 the results were HIF-2a inh 0, C8 TRAIL sens -12, KKLEB cytotox 16, CF NFkB block -8 and Peg3 promoter 2.
Screening COc1ccc(-c2ccc(C(=O)NCc3ccco3)c3occc23)c(C)c1 returned HIF-2a inh -192, C8 TRAIL sens 14, KKLEB cytotox -8, CF NFkB block -1 and Peg3 promoter -145.
Screening CCOC(=O)N1C2c3ccccc3C(c3ccccc32)N1C(=O)OCC returned HIF-2a inh -7, C8 TRAIL sens 4, KKLEB cytotox -9, CF NFkB block -13 and Peg3 promoter 9.
For Cc1nc2ccc([N+](=O)[O-])cc2nc1C the results were HIF-2a inh 10, C8 TRAIL sens -18, KKLEB cytotox 4, CF NFkB block -13, PPC-1+TRAIL kill 15 and Peg3 promoter 9.
Screening CCOC(=O)c1ccc(NC(=O)Cn2nc(C)c3ccccc3c2=O)cc1 returned HIF-2a inh 9, C8 TRAIL sens 6, KKLEB cytotox 19, CF NFkB block -4 and Peg3 promoter -9.
CCOC(=O)N1CCN(C(=O)Cc2ccc(Cl)cc2)CC1 was read as HIF-2a inh -17, C8 TRAIL sens -8, KKLEB cytotox -7, CF NFkB block 12, PPC-1+TRAIL kill 5 and Peg3 promoter -9.
`O=C(CSc1nnc(-c2ccc(O)cc2)o1)Nc1ccc2c(c1)OCCO2` gave HIF-2a inh -198, C8 TRAIL sens 34, KKLEB cytotox 1, CF NFkB block -13, PPC-1+TRAIL kill 65*, Peg3 promoter -235 and PPC-1 tox 66*.
Screening COc1ccc(C)cc1NC(=O)CSc1nnc(-c2ccc(Br)cc2)o1 returned HIF-2a inh -44, C8 TRAIL sens 25, KKLEB cytotox 1, CF NFkB block 2, PPC-1+TRAIL kill 31 and Peg3 promoter -89.
CSc1ccc(/C=C/C(=O)Nc2ccccc2)cc1 was read as HIF-2a inh -114, C8 TRAIL sens 58*, KKLEB cytotox -24, CF NFkB block -4, PPC-1+TRAIL kill 64*, Peg3 promoter -128 and PPC-1 tox 66*.
`Cc1ccc(NC(=O)c2nc[nH]c2C(=O)N2CCN(C(=O)OC(C)(C)C)CC2)cc1` gave HIF-2a inh -17, C8 TRAIL sens -17, KKLEB cytotox 16, CF NFkB block -12 and Peg3 promoter -10.
